Counter-ions that a name gives are not always drawn.
Key:
Settings in all cases: 10 µM; exposure time 6 h
[1] = system: Danio rerio larvae (5 dpf); test: difference in excitability vs DMSO (percentage points); higher = more excitable than DMSO
In short: (§1)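 Library compounds were tested at 10 µM final in 100 µL egg water on wild-type 5 dpf zebrafish larvae in 96-well plates for 6 h, with 48 larvae per compound. After 3 h, plates at 28.5 ℃ were imaged every 6 s during a 3-h run of moving lines and 100 ms, 400Hz tones. Behaviours were quantified by Z-LaP Tracker and reported as the compound mean less the vehicle control mean, in percentage points.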

[2] = system: Danio rerio larvae (5 dpf); test: difference in startle response vs DMSO (percentage points); higher = stronger startle than DMSO
In short: as §1

[3] = system: Danio rerio larvae (5 dpf); test: difference in activity during first hour vs DMSO (percentage points); higher = more activity than DMSO
In short: as §1

[4] = system: Danio rerio larvae (5 dpf); test: difference in habituation to acoustic stimuli vs DMSO (percentage points); higher = more habituation than DMSO
In short: as §1

[5] = system: Danio rerio larvae (5 dpf); test: difference in combined optomotor response to red, green and blue moving lines vs DMSO (percentage points); higher = stronger optomotor response than DMSO
In short: as §1

SMILES | difference in excitability [1] | difference in startle response [2] | difference in activity during first hour [3] | difference in habituation to acoustic stimuli [4] | difference [5]
CCOC(=O)c1ncn2c1CN(C)C(=O)c1cc(F)ccc1-2 [Flumazenil] | 3.25 | 7.64 | 0.681 | 2.54 | 3.91
CCN(Cc1ccncc1)C(=O)C(CO)c1ccccc1 (stereo not given) [Tropicamide] | 1.51 | -4.55 | 14.3 | -1.41 | 6.16
CC(O)C(O)[C@H]1CNc2nc(N)[nH]c(=O)c2N1 (stereo partly drawn) [(6R)-5,6,7,8-tetrahydro-L-Biopterin (hydrochloride)] | 0.358 | -1.51 | -0.551 | 1.85 | 6.59
C[C@](N)(Cc1ccc(O)c(O)c1)C(=O)O [L-(-)-α-Methyldopa] | 2.76 | -2.74 | 3.45 | -1.83 | 6
C[C@@](Cc1ccc(O)c(O)c1)(NN)C(=O)O [Carbidopa (hydrate)] | 5.76 | 3.77 | 4.48 | -7.23 | 6.07
Cc1cn(-c2cc(NC(=O)c3ccc(C)c(Nc4nccc(-c5cccnc5)n4)c3)cc(C(F)(F)F)c2)cn1 [Nilotinib] | 28.8 | -3.62 | -6.05 | -1.02 | -2.49
Clc1ccc2c(c1)C(N1CCNCC1)=Nc1ccccc1O2 [Amoxapine] | 6.07 | -0.987 | 35.7 | -1.72 | 12.4
CC(C)(C)NC[C@H](O)COc1cccc2c1CCCC2=O [Levobunolol (hydrochloride)] | 5.55 | 1.6 | 12.7 | -1.95 | 5.62
CCCCC[C@](C)(O)/C=C/[C@@H]1[C@@H](C/C=C\CCCC(=O)O)[C@@H](O)C[C@H]1O [15(S)-15-methyl Prostaglandin F2α] | 1.12 | 0.545 | 22.8 | 1.43 | 5.47
C1N2CN3CN1CN(C2)C3 [Methenamine Hippurate] | 0.76 | 5.89 | -3.94 | 9.62 | 2.94
CNC(=O)c1ccc(N2C(=S)N(c3cnc(C#N)c(C(F)(F)F)c3)C(=O)C23CCC3)cc1F | -1.56 | -1.13 | 6.27 | 0.499 | 11.9
CNC1(C)C2CCC(C2)C1(C)C (stereo not given) [Mecamylamine (hydrochloride)] | 3.59 | -1.88 | -1.28 | -4.36 | 11.1
O=c1[nH]cc(F)c(=O)[nH]1 [5-Fluorouracil] | 4.49 | -1.7 | -1.12 | 0.939 | 0.269
C=CC(N)CCC(=O)O (stereo not given) [Vigabatrin] | -1.24 | 5.92 | 1.31 | 1.13 | -0.249
CCCCC1=NC2(CCCC2)C(=O)N1Cc1ccc(-c2ccccc2-c2nnn[nH]2)cc1 [Irbesartan] | 5.86 | -3.98 | 6.09 | -4.93 | 5.61
CCN(CC)C(=S)SSC(=S)N(CC)CC [Disulfiram] | 12.2 | -15.9 | 38.4 | -13 | -9.71
Oc1ccc(C2CNCCc3c2cc(O)c(O)c3Cl)cc1 (stereo not given) [Fenoldopam (mesylate)] | 9.9 | -2.3 | 4.74 | -1.52 | -1.12
C[C@]12CC[C@@H]3c4ccc(OS(=O)(=O)O)cc4CC[C@H]3[C@@H]1CCC2=O [Estropipate] | 1.84 | -3.42 | -3.25 | -2.86 | -4.79
C#CCN[C@@H]1CCc2ccccc21 [Rasagiline] | 3.5 | 1.96 | 10.2 | 4.46 | 6.27
CCOc1cc([C@@H](CS(C)(=O)=O)N2C(=O)c3cccc(NC(C)=O)c3C2=O)ccc1OC [Apremilast] | 0.408 | 3.1 | -6.82 | -0.561 | -3.01
C[N+](C)(C)CC=O [Betaine Aldehyde (chloride)] | 7.5 | 1.56 | 10.1 | -0.929 | 4.79
C[N+](C)(C)C[C@H](O)CC(=O)[O-] [L-Carnitine] | -2.51 | -2.46 | 8.51 | 4 | 3.58
CO[C@H]1C[C@@H]2CC[C@@H](C)[C@@](O)(O2)C(=O)C(=O)N2CCCC[C@H]2C(=O)O[C@H]([C@H](C)C[C@@H]2CC[C@@H](OC(=O)C(C)(CO)CO)[C@H](OC)C2)CC(=O)[C@H](C)/C=C(\C)[C@@H](O)[C@@H](OC)C(=O)[C@H](C)C[C@H](C)/C=C/C=C/C=C/1C [Temsirolimus] | 7.02 | -6.86 | -1.53 | 4.35 | 0.433
CC1(C)S[C@@H]2[C@H](NC(=O)[C@H](N)c3ccccc3)C(=O)N2[C@H]1C(=O)O [Ampicillin (sodium salt)] | 2.42 | 0.739 | -2.5 | -4.92 | -2.47

SMILES | difference in excitability [1] | difference in startle response [2] | difference in activity during first hour [3] | difference in habituation to acoustic stimuli [4] | difference [5]
CO/N=C1\C[C@]2(C[C@@H]3C[C@@H](C/C=C(\C)C[C@@H](C)/C=C/C=C4\CO[C@@H]5[C@H](O)C(C)=C[C@@H](C(=O)O3)[C@]45O)O2)O[C@H](/C(C)=C/C(C)C)[C@H]1C [Moxidectin] | 8.4 | -9.21 | -23 | -11.5 | -17
CN(C)CCCC1(c2ccc(F)cc2)OCc2cc(C#N)ccc21 (stereo not given) [Citalopram (hydrobromide)] | 8.67 | -1.92 | -12.8 | -3.86 | -4.06
Nc1nc(=S)c2[nH]cnc2[nH]1 [6-Thioguanine] | 2.87 | -3.35 | 1.36 | 0.958 | 6.09
CN(C)CCOc1ccc(/C(=C(/CCCl)c2ccccc2)c2ccccc2)cc1 [Toremifene (citrate)] | 4.69 | -6.57 | 9.64 | -7.15 | -13.3
CCCCCCCCc1ccc(CCC(N)(CO)CO)cc1 [Fingolimod] | 5.87 | -4.94 | -2.73 | -2 | -4.81
COc1cc2/c(=N/c3ccc(Br)cc3F)nc[nH]c2cc1OCC1CCN(C)CC1 [Vandetanib] | 12.1 | -1.93 | -4.76 | 5.41 | 6.09
O=S(=O)(O)CCS [Mesna] | -4.43 | 2.29 | 12.8 | -1.88 | 6.5
Cn1c(=O)c2nc[nH]c2n(C)c1=O [Theophylline] | 4.49 | 5.34 | 8.14 | 4.58 | -0.54
CC1(C)O[C@@H]2[C@@H](CO[C@@]3(COS(N)(=O)=O)OC(C)(C)O[C@@H]23)O1 [Topiramate] | -2.77 | 10.8 | -1.72 | 1.75 | -0.45
CC(C)OC(=O)CCC/C=C\C[C@@H]1[C@@H](CC[C@@H](O)CCc2ccccc2)[C@H](O)C[C@@H]1O [Latanoprost] | 1.84 | -0.286 | 20.8 | 3.23 | 7.08
C=CC1=C(C(=O)O)N2C(=O)[C@@H](NC(=O)/C(=N\OCC(=O)O)c3csc(N)n3)[C@H]2SC1 [Cefixime] | -0.725 | -0.605 | 11.6 | 8.39 | 10.8
Cc1cc2nc3c(=O)[nH]c(=O)nc-3n(C[C@H](O)[C@H](O)[C@H](O)COP(=O)(O)O)c2cc1C [Riboflavin 5'-monophosphate (sodium salt hydrate)] | -1.24 | -0.41 | 13.4 | 5.95 | -0.41
NC(=O)[C@@H]1CC[C@@H]2CN1C(=O)N2OS(=O)(=O)O [Avibactam (sodium salt)] | 1.97 | 0.773 | 5.58 | 4.75 | 6.37
C/C(=C\c1csc(C)n1)[C@@H]1C[C@@H]2O[C@]2(C)CCC[C@H](C)[C@H](O)[C@@H](C)C(=O)C(C)(C)[C@@H](O)CC(=O)N1 [Ixabepilone] | 0.28 | -3.45 | 16.6 | 5.42 | -1.72
CC(C)[N+](C)(CCOC(=O)C1c2ccccc2Oc2ccccc21)C(C)C [Propantheline (bromide)] | 4.4 | 5.21 | 4.15 | 4.81 | 5.08
Nc1cc(Cl)c(N=C2NCCN2)c(Cl)c1 [Apraclonidine (hydrochloride)] | 8.82 | 7.97 | -13.7 | -0.961 | -2.54
CC#C[C@]1(O)CC[C@H]2[C@@H]3CCC4=CC(=O)CCC4=C3[C@@H](c3ccc(N(C)C)cc3)C[C@@]21C [Mifepristone] | 10.2 | -2.97 | -9.36 | 0.759 | 4.72
COc1cc(C)c(/C=C/C(C)=C/C=C/C(C)=C/C(=O)O)c(C)c1C [Acitretin] | 6.34 | -12.5 | 50.6 | -15.4 | -20.9
Cc1cc(C)cc(OCC2CNC(=O)O2)c1 (stereo not given) [Metaxalone] | 8.24 | -0.153 | 0.609 | 5.03 | 10.1
Cc1ncc(CO)c(CO)c1O [Pyridoxine] | -7.67 | 5.43 | 7.49 | 4.31 | 4.65
CC[C@@]1(O)C(=O)OCc2c1cc1n(c2=O)Cc2cc3c(CN(C)C)c(O)ccc3nc2-1 [Topotecan (hydrochloride)] | 4.94 | -0.393 | 0.473 | -4.39 | 1.01
COC(=O)N[C@H](C(=O)N1CCC[C@H]1c1ncc(-c2ccc(-c3ccc(-c4cnc([C@@H]5CCCN5C(=O)[C@@H](NC(=O)OC)C(C)C)[nH]4)cc3)cc2)[nH]1)C(C)C [Daclatasvir] | 18.7 | 2.15 | -4.26 | 0.308 | -0.609
CCC1=C[C@@H]2CN(C1)Cc1c([nH]c3ccccc13)[C@@](C(=O)OC)(c1cc3c(cc1OC)N(C)[C@H]1[C@@](O)(C(=O)OC)[C@H](OC(C)=O)[C@]4(CC)C=CCN5CC[C@]31[C@@H]54)C2 [Vinorelbine (tartrate)] | 11.6 | -5.75 | 3.25 | -2.19 | -4.51
N=C(N)NCCCC[C@@H]1NC(=O)CCSSC[C@@H](C(N)=O)NC(=O)[C@@H]2CCCN2C(=O)[C@H](Cc2c[nH]c3ccccc23)NC(=O)[C@H](CC(=O)O)NC(=O)CNC1=O [Eptifibatide] | 10.9 | 3.19 | 5.64 | -3.64 | 2.85
